CBFb RUNX1 block = blocks binding between human CBF-beta and RUNX1; Q01196+Q13951; AlphaScreen CBFb-His/RUNX1-biotin binding, biochemical; Potency, µM (series often up to 59.8 µM), inactives show top-dose activity, negative = inhibition, usual class: inhibitors; 230,000 tested, under 10 active; note: % of control where 0% means no effect
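CBF-beta (His) and RUNX1 (biotin), 30 nM each; 20 min preassociation; + compound, 15 min; + beads 50 ng each (Ni, streptavidin), 90 min; RT; AlphaScreen read.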
PNC assembly inh = perinucleolar compartment assembly inhibition. activity change (PNC), negative = inhibition, % at 10 µM. AID 2417. PC3M PTB-GFP, PNC prevalence imaging, 16 h; active compounds read low. 140,000 tested, 3.1% active;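 active = readout at or below -70, meaning at least 70% loss of cells showing the perinucleolar compartment, a nuclear body marking cancer cells; inconclusive = readout between -30 and a set limit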;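 note: plate controls were DMSO wells for no effect and camptothecin positive control wells for full effect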
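Compounds are pinned in duplicate onto adhered PC3M cells stably expressing GFP-tagged PTB and incubated 16 h at 37 C. Cells are then fixed, nuclei stained with Hoechst, and PNC-positive cells counted.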
ALDH1A1 block = ALDH1A1 (human) enzyme inhibition. P00352. Purified ALDH1A1, NADH fluorescence, propionaldehyde substrate. Potency, µM (doses to about 75.3 µM), inactives show at the top dose activity, negative = inhibition, actives largely listed as inhibitors. 220,000 tested, 7.3% active; active = well fitted inhibition curve with a large enough effect, not every such curve was filed as active; inconclusive = small, poorly fitted or top-dose-only effect, or another doubt; inactive = no such curve, though single readings can be large or run the other way;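 note: potency is the fitted concentration of half-maximal effect; plate controls were no enzyme wells and a reference inhibitor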
Target sequence (P00352 whole entry, looked up): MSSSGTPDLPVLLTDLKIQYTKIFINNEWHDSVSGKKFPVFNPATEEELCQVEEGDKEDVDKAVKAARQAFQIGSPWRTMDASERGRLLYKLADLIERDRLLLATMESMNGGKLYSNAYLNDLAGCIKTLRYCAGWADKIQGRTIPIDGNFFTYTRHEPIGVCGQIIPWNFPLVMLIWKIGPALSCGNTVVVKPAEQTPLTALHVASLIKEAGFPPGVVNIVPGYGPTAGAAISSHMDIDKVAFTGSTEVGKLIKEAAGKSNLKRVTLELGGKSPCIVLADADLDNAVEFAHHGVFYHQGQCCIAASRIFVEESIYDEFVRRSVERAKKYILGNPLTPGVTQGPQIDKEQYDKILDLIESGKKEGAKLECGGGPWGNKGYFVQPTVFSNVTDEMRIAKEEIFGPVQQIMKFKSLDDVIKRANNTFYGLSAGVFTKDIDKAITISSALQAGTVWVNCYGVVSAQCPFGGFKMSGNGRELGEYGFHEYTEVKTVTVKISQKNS
HttQ103 aggreg = reduces HttQ103-GFP aggregates in PC12 cells; PC12 HttQ103-GFP aggregates, Acumen cytometry, 40 h; Potency, µM (series often up to 46.1 µM), inactives show at the highest dose activity change, negative = inhibition, actives largely listed as inhibitors; 220,000 tested, 1.1% active; note: potency is the fitted concentration of half-maximal effect; % is set by controls: 0 for no effect and ±100 for the full control effect; nearly all actives have a fitted effect of over 60% in size
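Inducible Q103 Huntingtin exon 1–GFP PC12 line, 1500 cells/well in phenol red free DMEM with 5% equine and 5% calf serum. Tebufenozide 100 nM induced expression; compounds titrated; aggregates quantified by cytometry.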
HPGD inh = blocks human HPGD enzyme activity. purified HPGD, NADH fluorescence kinetic, PGE2 substrate. 150,000 tested, 4.3% active. AID 894. Potency, µM, for inactives: at the highest dose activity change, negative = inhibition, most hits filed as inhibitors. P15428; active = well fitted inhibition curve with a large enough effect, not every such curve was filed as active; inconclusive = small, poorly fitted or top-dose-only effect, or another doubt; inactive = no such curve, though single readings can be large or run the other way; note: potency is the fitted concentration of half-maximal effect; % is set by controls: 0 for no effect and ±100 for the full control effect
Target sequence (P15428 whole entry, looked up): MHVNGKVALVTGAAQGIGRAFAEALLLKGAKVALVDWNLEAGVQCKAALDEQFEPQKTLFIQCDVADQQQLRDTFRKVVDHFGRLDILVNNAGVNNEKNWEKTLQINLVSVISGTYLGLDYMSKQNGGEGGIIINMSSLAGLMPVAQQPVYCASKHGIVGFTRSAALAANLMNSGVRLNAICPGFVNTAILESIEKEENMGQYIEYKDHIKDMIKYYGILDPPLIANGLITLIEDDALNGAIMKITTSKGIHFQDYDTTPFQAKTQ
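NADH formation kinetics: reaction with 30 uM PGE2 and 1 mM NAD+ (final), 20 nM enzyme, Tris-HCl pH 8 with Tween 20, after 15 min compound preincubation at room temperature. Fluorescence change, last versus first of five reads.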
HTT cytoprotect = Huntington cell model cytoprotection by ATP luminescence | PC12 HTT-Q103 induced, cytoprotection, ATP luminescence, 40 h | Potency, µM (highest dose often 56.4 µM), inactives show cytoprotection (ATP increase), usual class: activators | AID 1471 | 230,000 tested, 0.14% active; note: potency is the fitted concentration of half-maximal effect; % of control where 0% means no effect; nearly all actives have a fitted effect of over 45% in size
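PC12 cells stably carrying ecdysone-inducible Htt exon 1 (Q103)–GFP were induced with 100 nM tebufenozide (final) alongside library compounds in a dose series. Cytoprotection was scored as retained ATP by ATPlite luminescence.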
Active calls of the source: *; ! = not confirmed by another sample; [ ] = remark or other dose. Most compounds without a hit are left out; they make up all but 11% or so of the library. Unless noted, calls come from the whole dose curve; as a rule, active = well fitted curve in the direction sought with a large enough effect; inconclusive = small, poorly fitted or top-dose-only effect, or another doubt; inactive = no such curve, though single readings can be large; an effect the other way counts as inactive or inconclusive.

For Cc1cc2c(nc1C)CCCN2C[C@H](O)CN1CCCc2nc(-c3ccc(Br)cc3)ccc21 the results were CBFb RUNX1 block -19%[13.1 µM], ALDH1A1 block 1%[13.5 µM] and HTT cytoprotect 24%[10 µM].
For CCN(CC)CC(=O)N(CC(=O)Nc1c(C)cc(C)cc1C)C1CCCCC1 the results were CBFb RUNX1 block -2%, PNC assembly inh 6, ALDH1A1 block -5%, HttQ103 aggreg -3%, HPGD inh -10% and HTT cytoprotect -6%[10 µM].
For O=C(NCc1ccco1)c1ccc(Oc2ccccc2)cc1 the results were CBFb RUNX1 block 1%, PNC assembly inh inconclusive, ALDH1A1 block inconclusive, HttQ103 aggreg -14%[9.22 µM], HPGD inh 28µM* and HTT cytoprotect -23%.
For COC(=O)C1=CN(C)C=C(C(=O)OC)C1c1ccccc1Cl the results were CBFb RUNX1 block 17%, PNC assembly inh -109*, ALDH1A1 block inconclusive, HttQ103 aggreg 6%, HPGD inh inconclusive and HTT cytoprotect -6%.
COc1cc2[nH]c(=S)n(C3CCCC3)c(=O)c2cc1OC was read as CBFb RUNX1 block 1%, PNC assembly inh 44, ALDH1A1 block inconclusive, HttQ103 aggreg -7%, HPGD inh -3% and HTT cytoprotect 3%.
Screening COc1ccc([N+](=O)[O-])cc1N(CC(=O)O)S(C)(=O)=O returned CBFb RUNX1 block 5%, ALDH1A1 block 32µM*, HttQ103 aggreg 32% and HTT cytoprotect -51%.
`CCCCCOCC1CC(C/C(C)=N/Nc2nc(-c3ccccc3)cs2)C(=O)O1` (centres undefined) gave CBFb RUNX1 block -5%, PNC assembly inh 36, ALDH1A1 block 25µM*, HttQ103 aggreg -4%, HPGD inh -6% and HTT cytoprotect -11%.
For CCc1ccc(C(=O)N2CCCC2)s1 the results were CBFb RUNX1 block 3%, PNC assembly inh inconclusive, ALDH1A1 block inconclusive, HttQ103 aggreg -20%, HPGD inh 16µM* and HTT cytoprotect 14%[10 µM].
`CCS(=O)(=O)n1nc(-c2ccccc2)nc1SC` gave CBFb RUNX1 block -3%, PNC assembly inh 25, ALDH1A1 block 6%, HttQ103 aggreg -2%, HPGD inh -26% and HTT cytoprotect 1%.
Screening c1ccc(C2Oc3ccccc3C3CC(c4cccs4)=NN32)cc1 (centres undefined) returned CBFb RUNX1 block 0%, PNC assembly inh -20, ALDH1A1 block 13µM*, HttQ103 aggreg -1%, HPGD inh inconclusive and HTT cytoprotect 17%[10 µM].
For COC(=O)[C@@]1(C)C=C[C@@H](Cc2ccccc2)N1C the results were CBFb RUNX1 block -3%, ALDH1A1 block inconclusive, HPGD inh -9% and HTT cytoprotect 15%.
CNC(=S)Nc1cc(C(=O)N2CCCC2)ccc1N1CCCC1 was read as CBFb RUNX1 block 4%, ALDH1A1 block -9%, HttQ103 aggreg 10% and HTT cytoprotect -50%.
Screening CNc1c(C(=O)O)ccc2c1C(=O)c1ccccc1C2=O returned CBFb RUNX1 block inconclusive, PNC assembly inh -11, ALDH1A1 block 2%, HttQ103 aggreg -17%, HPGD inh -14% and HTT cytoprotect -9%[10 µM].
`CC1C(=O)N(S(=O)(=O)c2ccc([N+](=O)[O-])cc2)[C@H]1c1ccc2ccccc2c1` (some centres undefined) gave CBFb RUNX1 block -8%.
CCOC(=S)NC(=O)c1sc2ccccc2c1Cl was read as CBFb RUNX1 block 6%, PNC assembly inh -109*, ALDH1A1 block 0.35µM*, HttQ103 aggreg 3%, HPGD inh -25% and HTT cytoprotect 15%.
`O=C(CNC(=O)c1ccco1)OCC(=O)c1cccc2ccccc12` gave CBFb RUNX1 block 9%, PNC assembly inh 26, ALDH1A1 block 22µM*, HttQ103 aggreg -9%, HPGD inh -17% and HTT cytoprotect -4%.
Screening Cc1ccc(-c2ccc(C(=O)O)[nH]2)cc1 returned CBFb RUNX1 block 3%, PNC assembly inh 42, ALDH1A1 block -10%, HttQ103 aggreg 0%, HPGD inh inconclusive and HTT cytoprotect -5%.
CCCCn1c(=O)c(CCC(=O)OCC(=O)NCc2ccc(OC)c(OC)c2)nc2ccccc21 was read as CBFb RUNX1 block 4%, ALDH1A1 block -5%, HttQ103 aggreg 19% and HTT cytoprotect -11%[10 µM].
`O=c1c(-c2ccc(F)cc2)nc2cnc(N3CCNCC3)nc2n1Cc1ccc(F)cc1` gave ALDH1A1 block inconclusive and HTT cytoprotect -12%.
For CC(C(=O)NCCN1C(=O)S/C(=C\c2cccnc2)C1=O)N1C(=O)c2ccccc2C1=O (centres undefined) the results were CBFb RUNX1 block -2%, PNC assembly inh -105*, ALDH1A1 block 1%, HttQ103 aggreg 4% and HPGD inh -6%.
`NCCSC[C@H](N)C(=O)O` gave ALDH1A1 block 3%[13.5 µM], HPGD inh 2% and HTT cytoprotect 1%[10 µM].
Cc1ccc(NC(=O)c2sc(=S)n(-c3cc(C)ccc3F)c2N)cc1 was read as CBFb RUNX1 block -17%, ALDH1A1 block 13µM*, HttQ103 aggreg 9% and HTT cytoprotect -21%.
`O=c1cc(CN2CCN(c3ccc(O)cc3)CC2)nc2scc(-c3ccccc3)n12` gave CBFb RUNX1 block inconclusive, ALDH1A1 block 14µM* and HttQ103 aggreg 3%.
For O=c1cc(-c2ccccc2)oc2cc(O)c(O)c(O)c12 the results were CBFb RUNX1 block inconclusive, ALDH1A1 block 15µM*!, HPGD inh 28µM* and HTT cytoprotect -12%[1.9 µM].
COc1ccc(-n2c(C)nc3c(cnn3-c3ccc(Cl)cc3)c2=O)cc1 was read as CBFb RUNX1 block -2%, PNC assembly inh 4, ALDH1A1 block 6%, HttQ103 aggreg 13µM*, HPGD inh inconclusive and HTT cytoprotect -64%.
Screening Cc1ccc(CNC(=O)[C@H]2C[C@@H]2[C@H](NP(=O)(c2ccccc2)c2ccccc2)c2ccccc2)c(F)c1F returned CBFb RUNX1 block 12%, ALDH1A1 block -5%, HPGD inh -8% and HTT cytoprotect -46%.
For c1ccc(CCc2nn3c(C4COc5ccccc5O4)nnc3s2)cc1 (centres undefined) the results were CBFb RUNX1 block 8%, PNC assembly inh -7, ALDH1A1 block 10µM*, HttQ103 aggreg 5%, HPGD inh 10µM* and HTT cytoprotect 3%[10 µM].

Assay outcomes deposited in PubChem by National Center for Advancing Translational Sciences (NCATS).
